DT40 TDP1 CPT: DT40-hTDP1 cell growth loss with CPT; chicken DT40 Tdp1-/-;hTDP1 cells + 20 nM CPT, ATP luminescence, 48 h; Potency, µM (highest dose often 46.2 µM), most hits filed as inhibitors; hit rate 12% among 420,000; AID 686979; also: nearly all actives have a fitted effect of over 55% in size
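Chicken DT40 Tdp1-/- cells complemented with human TDP1, 400 cells/well, exposed to compounds plus 20 nM camptothecin for at least 48 h at 37 C; viability read as ATP content by CellTiter-Glo luminescence.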
ClpP mod: qHTS Assay for Activators of ClpP; ATP-dependent Clp protease proteolytic subunit (Bacillus subtilis (strain 168)), P80244; Potency, µM (series often up to 57.5 µM); hit rate 1.9% among 340,000; purified B. subtilis ClpP, FRET peptide cleavage, 20 min; active = well fitted falling curve with a large enough effect; inconclusive = small, poorly fitted or top-dose-only effect; inactive = no such curve, though single readings can be large or run the other way; also: the source files actives as falling curves though it sought activators and does not explain the sign; nearly all actives have a fitted effect of over 65% in size
Target sequence (P80244 whole entry, looked up): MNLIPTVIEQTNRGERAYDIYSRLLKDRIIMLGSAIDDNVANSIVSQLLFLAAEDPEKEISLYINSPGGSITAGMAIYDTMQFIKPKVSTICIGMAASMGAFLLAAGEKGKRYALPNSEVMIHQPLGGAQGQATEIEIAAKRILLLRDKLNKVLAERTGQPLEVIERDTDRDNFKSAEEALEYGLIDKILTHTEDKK
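ClpP 10 microg/mL final, pH 8 Tris/KCl buffer with BSA, glycerol, Tween-20; compound pinned in; FRET-FV substrate; RT 20 min; Ex320/Em430; ΔFRET vs ADEP 5.8 microM, DMSO, no enzyme.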
TDP1 cell noCPT: qHTS for Inhibitors of human tyrosyl-DNA phosphodiesterase 1 (TDP1): qHTS in cells in absence of CPT; DT40 Tdp1-/- hTDP1 cells, no CPT, ATP luminescence, 48 h; Potency, µM (top dose mostly 46.2 µM), hits mostly inhibitors; hit rate 15% among 420,000; AID 686978, 2013; also: nearly all actives have a fitted effect of over 55% in size
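A cellular qHTS used chicken DT40 cells lacking endogenous Tdp1 but carrying stably transfected human TDP1. Compounds were applied without camptothecin, and cell growth kinetics were judged by ATP-dependent luminescence after ≥48 hr.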
TDP1 block: TDP1 (human) enzyme inhibition. Q9NUW8. recombinant TDP1, AlphaScreen DNA substrate cleavage. Potency, µM (doses to about 130 µM), actives largely listed as inhibitors. hit rate 0.28% among 350,000. AID 485290; also: nearly all actives have a fitted effect of over 40% in size
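Signal: AlphaScreen proximity between streptavidin donor and anti-FITC acceptor beads on intact substrate. Reaction: Tdp1 1 nM, substrate 15 nM final, 5 min RT after 15 min compound preincubation.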
Large screens that a line does not name were inactive; ! = not confirmed by another sample. Rows were chosen to be rich in hits. Some 17% of all compounds tested hit in one or more screens of this group. Unless noted, calls follow the shape of the dose curve; as a rule, active = well fitted curve in the direction sought with a large enough effect; inconclusive = small, poorly fitted or top-dose-only effect, or another doubt; inactive = no such curve, though single readings can be large; an effect the other way counts as inactive or inconclusive.

CC1Nc2ncnc(N3CCN(c4ccccc4)CC3)c2N(Cc2ccccc2)C1=O (stereo unspecified)	DT40 TDP1 CPT inconclusive, TDP1 cell noCPT 16µM
CC1(C)CC(=O)C(N=Nc2cccc(F)c2C#N)=C(O)C1	none
Cc1cccc(NC(=O)Cn2c(=O)n(Cc3ccccc3)c(=O)c3sc4ccccc4c32)c1	ClpP mod inconclusive
COc1ccc(C(C(=O)NC2CCCC2)N(C(=O)c2snc(C(N)=O)c2N)c2cccc(O)c2)cc1 (stereo unspecified)	DT40 TDP1 CPT inconclusive, TDP1 cell noCPT 13µM (no result: ClpP mod)
COc1ccc(C)cc1NC(=O)NC(C)c1ccc2c(c1)OCO2 (stereo unspecified)	none
CCN(C(=O)COC(=O)/C(C#N)=C/c1ccc(OC)cc1)C1CCS(=O)(=O)C1 (stereo unspecified)	none (no result: TDP1 block)
CCc1cccc(-n2c(=O)c3cccnc3n2CC(=O)Nc2ccc(F)c(C)c2)c1	DT40 TDP1 CPT inconclusive, TDP1 cell noCPT inconclusive
CC(C)CC1(C(=O)NCc2cc(F)cc(C(F)(F)F)c2)C=CCN1C(=O)c1ccccc1 (stereo unspecified)	DT40 TDP1 CPT inconclusive, TDP1 cell noCPT 29µM
CC1(C)Cc2c(c(-c3ccco3)[nH]c(=O)c2C#N)CS1	DT40 TDP1 CPT inconclusive (no result: TDP1 block)
COc1cc(NC(=O)N2CCC3(CC2)Nc2cc(F)ccc2-n2cccc23)cc(OC)c1OC	DT40 TDP1 CPT 16µM, TDP1 cell noCPT 26µM
NC(=O)c1nsc(C(=O)N(c2cccc(F)c2)C(C(=O)NCc2ccccc2)c2ccc(O)cc2)c1N (stereo unspecified)	DT40 TDP1 CPT inconclusive, TDP1 cell noCPT 21µM
COc1ccc(/C=C(/NC(=O)c2ccco2)C(=O)N2CCCC2=O)cc1	none (no result: ClpP mod)
CC(C)(C)OC(=O)N1CCC(c2c(C(=O)Nc3ccc4c(c3)OCCO4)cnn2-c2ccc(F)cc2F)CC1	DT40 TDP1 CPT 20.6µM
Cc1ccccc1NC(=S)N/N=C/C(C)c1ccccc1 (stereo unspecified)	DT40 TDP1 CPT 10µM, TDP1 cell noCPT 13µM
O=C(NCc1nc(-c2ccc(C(F)(F)F)cc2)no1)Nc1cc(Cl)cc(Cl)c1	DT40 TDP1 CPT 10µM, TDP1 cell noCPT 12µM
CCc1cccc(C)c1NC(=O)CN1C(=O)c2c(c3ccccc3n2C)C1c1ccc(OC)cc1 (stereo unspecified)	DT40 TDP1 CPT inconclusive, ClpP mod 25.1µM, TDP1 cell noCPT 29.1µM
C[C@H](CO)N1C[C@H](C)[C@@H](CN(C)Cc2cccc(F)c2)Oc2cc(-c3cccc(C#N)c3)ccc2S1(=O)=O	DT40 TDP1 CPT inconclusive, TDP1 cell noCPT 23.1µM (no result: TDP1 block)
O=C(CN1CCN(c2ccccc2)CC1)Nc1cccc(C(F)(F)F)c1	none
COc1ccc(-n2c(CNC(=O)c3ccccc3C(F)(F)F)nnc2SC)cc1	none (no result: ClpP mod, TDP1 block)
CCC(C)(C)C1CCC2(CC1)NC(=O)N(CC(=O)NCCc1ccc(OC)c(OC)c1)C2=O (stereo unspecified)	DT40 TDP1 CPT inconclusive, TDP1 cell noCPT 12µM
c1cc[n+](CCCC[n+]2ccccc2)cc1	none
CNS(=O)(=O)c1cccc(C(=O)OCC(=O)c2cc(C)n(CC3CCCO3)c2C)c1 (stereo unspecified)	none
CCCOC1(C(F)(F)F)NC(=O)N(c2ccc(Cl)cc2)C1=O (stereo unspecified)	none (no result: DT40 TDP1 CPT, TDP1 cell noCPT)
COc1ccc(S(=O)(=O)Nc2ccc(N3CCOCC3)cc2)cc1	none (no result: TDP1 block)
CCCCOc1cccc(C(=O)Nc2cccc(-c3nc4ncccc4o3)c2C)c1	DT40 TDP1 CPT inconclusive, TDP1 cell noCPT inconclusive
CC(C)c1ccc(CNc2nc(-c3ccco3)nn2S(=O)(=O)c2ccccc2)cc1	DT40 TDP1 CPT 23µM, TDP1 cell noCPT inconclusive
COc1cccc(C(=O)NCCS(=O)(=O)N2CCC(C)CC2)c1	none
Cc1ccc(C)c(NC(=O)C2CCCN(c3ncnc4onc(C)c34)C2)c1 (stereo unspecified)	DT40 TDP1 CPT 12µM, TDP1 cell noCPT 10µM
CCOC(=O)c1c(S(=O)(=O)N2CCC(C(=O)NCc3ccc(F)cc3)CC2)c(C)n(C)c1C	none
CCOC(=O)COc1ccccc1C(=O)c1cnn(-c2ccccc2)c1	TDP1 cell noCPT inconclusive (no result: TDP1 block)
CCOC(=O)C(CC)Sc1ncnc2c1c(-c1ccccc1)cn2-c1ccc(OC)cc1 (stereo unspecified)	DT40 TDP1 CPT inconclusive, ClpP mod 22.4µM, TDP1 cell noCPT 20.6µM
Cc1cnc(C)c(-c2cc(F)cc3c2OC(CNC(=O)C2CCOC2)C3)n1 (stereo unspecified)	none (no result: ClpP mod, TDP1 block)
CC1CCCCN1S(=O)(=O)c1ccc(N(C(=O)c2cnccn2)C(C(=O)NC2CCCCC2)c2cccs2)cc1 (stereo unspecified)	DT40 TDP1 CPT inconclusive, TDP1 cell noCPT inconclusive
CCN(C[C@H]1N[C@@](Cc2ccccc2)(C(=O)OC)[C@H]2C(=O)N(Cc3ccccc3)C(=O)[C@@H]12)S(=O)(=O)c1ccc(C(F)(F)F)cc1	DT40 TDP1 CPT inconclusive, TDP1 cell noCPT inconclusive
Cc1cc(NC(=O)CSc2nc(C(C)C)nc3c2c(=O)n(C)c(=O)n3C)no1	DT40 TDP1 CPT 16.4µM, TDP1 cell noCPT 16.4µM
CC(=O)Nc1ccc(NC(=O)c2cc(-c3cc(C)cc(C)c3O)n[nH]2)cc1	DT40 TDP1 CPT 12µM, TDP1 cell noCPT 16µM (no result: TDP1 block)
O=C(Nc1cccc(S(=O)(=O)N2CCCC2)c1)c1ccncc1	DT40 TDP1 CPT inconclusive
CC(CCc1ccccc1)NC(=O)Cn1ncc2c3ccccc3n(Cc3ccccc3F)c2c1=O (stereo unspecified)	DT40 TDP1 CPT 8.2µM, TDP1 cell noCPT 8.2µM
Nc1nc2c(ncn2[C@@H]2O[C@H](COP(=O)(O)OP(=O)(O)O)[C@@H](O)[C@H]2O)c(=O)[nH]1	none (no result: ClpP mod)
O=c1[nH]c(=O)n2c(c1-c1ccccc1)OC(CBr)C2 (stereo unspecified)	none (no result: TDP1 block)
NNC(=O)C(Cc1ccccc1)NC(=O)OCc1ccccc1 (stereo unspecified)	none (no result: ClpP mod)
Cc1ccc(CN2CC(N3CCC(c4ccccc4)CC3)CS2(=O)=O)cc1 (stereo unspecified)	DT40 TDP1 CPT inconclusive, TDP1 cell noCPT inconclusive (no result: TDP1 block)
CCN(CC)C(=O)c1sc(NC(=O)c2cc(-c3ccc(C)s3)nc3ccccc23)c(C(=O)OC)c1C	DT40 TDP1 CPT inconclusive, TDP1 cell noCPT 23µM
COc1ccc(CN(C)C(=O)COC(=O)c2cc([N+](=O)[O-])ccc2N2CCCC2)c(OC)c1OC	DT40 TDP1 CPT inconclusive, TDP1 cell noCPT 21µM
Cc1ccc(S(=O)(=O)N2CCC(=O)N(CCOCc3cccc(Cl)c3)CC2)cc1	DT40 TDP1 CPT inconclusive, TDP1 cell noCPT inconclusive
Cc1onc(-c2ccccc2)c1NC(=O)N(Cc1ccccc1)C(C)C	TDP1 cell noCPT inconclusive
Cc1nc2c(OCc3ccc(F)c(F)c3)cccn2c1N(C)C(=O)CCC1CCCC1	DT40 TDP1 CPT inconclusive, TDP1 cell noCPT 16.4µM (no result: TDP1 block)
N#C/C(=C\c1cc2ccccc2nc1N1CCOCC1)C(=O)Nc1ccc(N2CCOCC2)cc1	DT40 TDP1 CPT 13µM, TDP1 cell noCPT 16µM

Source: PubChem
